# GLS inh: qHTS for Inhibitors of Glutaminase (GLS); AID 624170, 2012; Potency, µM (highest dose often 45.5 µM), for inactives: top-dose activity change, negative = inhibition, actives largely listed as inhibitors; actives 0.21% (n = 410,000); GLS enzymatic activity, qHTS titration; Glutaminase kidney isoform, mitochondrial (Homo sapiens), O94925; also: % is scaled to controls: 0 for no effect and ±100 for the full control effect
# Target sequence (O94925 whole entry, looked up, canonical isoform): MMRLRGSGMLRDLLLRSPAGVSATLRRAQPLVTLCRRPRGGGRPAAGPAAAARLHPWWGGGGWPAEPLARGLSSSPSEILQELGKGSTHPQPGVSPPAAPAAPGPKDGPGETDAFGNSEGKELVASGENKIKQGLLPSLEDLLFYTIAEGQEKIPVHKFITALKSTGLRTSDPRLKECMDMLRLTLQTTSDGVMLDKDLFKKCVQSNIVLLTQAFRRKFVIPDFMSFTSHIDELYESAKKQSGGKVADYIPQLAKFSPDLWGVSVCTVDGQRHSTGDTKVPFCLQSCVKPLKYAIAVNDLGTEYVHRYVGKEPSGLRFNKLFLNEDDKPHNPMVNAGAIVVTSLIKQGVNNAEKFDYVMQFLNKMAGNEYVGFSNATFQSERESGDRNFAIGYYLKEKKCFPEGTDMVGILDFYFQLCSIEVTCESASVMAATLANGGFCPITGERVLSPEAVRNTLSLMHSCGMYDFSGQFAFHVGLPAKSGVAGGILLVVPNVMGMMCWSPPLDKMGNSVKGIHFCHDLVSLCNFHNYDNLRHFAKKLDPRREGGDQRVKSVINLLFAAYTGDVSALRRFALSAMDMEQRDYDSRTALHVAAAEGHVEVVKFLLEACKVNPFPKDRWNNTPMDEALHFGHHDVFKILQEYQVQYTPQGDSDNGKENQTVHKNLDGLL
#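 Assay buffer: 45 mM KH2PO4 pH 8.2, 0.02% Tween-20. hKGA acts on L-glutamine (1 mM solution added); product glutamate is reported by an oxidase/peroxidase Amplex Red coupling, with fluorescence taken at baseline and 30 min.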
# BAZ2B inh: qHTS Assay for Inhibitors of BAZ2B. Bromodomain adjacent to zinc finger domain protein 2B (Homo sapiens), Q9UIF8. AID 504333, 2011. actives 4.4% (n = 360,000). Potency, µM (doses to about 114 µM), for inactives: top-dose activity change, negative = inhibition, hits mostly inhibitors. AlphaScreen BAZ2B-H3K14Ac peptide displacement; also: % is scaled to controls: 0 for no effect and ±100 for the full control effect; nearly all actives have a fitted effect of over 60% in size
#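 Compounds, titrated to a top concentration of 110 uM, were incubated 30 min at room temperature with preformed BAZ2B/acetyl-K14 H3 peptide complex (50 nM each). Proximity signal was measured by AlphaScreen after 20 min with beads.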
# JMJD2A Tudor: qHTS Assay for Inhibitors of JMJD2A-Tudor Domain; Lysine-specific demethylase 4A (Homo sapiens), O75164; AlphaScreen JMJD2A-Tudor / H3K4me3 peptide binding; Potency, µM (top dose mostly 114 µM), for inactives: at the highest dose activity change, negative = inhibition, usual class: inhibitors; actives 4.4% (n = 390,000); also: % is scaled to controls: 0 for no effect and ±100 for the full control effect; nearly all actives have a fitted effect of over 50% in size
# HP1b binding inh: HTS for Inhibitors of HP1-beta Chromodomain Interactions with Methylated Histone Tails; Potency, µM (titrated, usually from 114 µM), for inactives: at the highest dose activity change, negative = inhibition, hits mostly inhibitors; actives 0.56% (n = 390,000); AlphaScreen HP1-beta / biotin-H3K9me3 peptide binding; also: nearly all actives have a fitted effect of over 70% in size
#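 HP1-beta protein (50 nM final) preincubated 30 min at room temperature with biotinylated H3(1-18)K9me3 peptide (50 nM) in PBS pH 7.4, 0.01% Tween-20, then compound added for 30 min. AlphaScreen streptavidin donor/nickel chelate acceptor beads (10 ug/mL final), 30 min dark, luminescence read.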
# G9a inh: qHTS Assay for Inhibitors of Histone Lysine Methyltransferase G9a; AID 504332, 2011; Histone-lysine N-methyltransferase EHMT2 (Homo sapiens), Q96KQ7; G9a H3K9 monomethylation, AlphaScreen, 2 h; actives 8.8% (n = 350,000); Potency, µM (highest dose often 102 µM), without a hit: top-dose activity, negative = inhibition, hits mostly inhibitors; also: % is scaled to controls: 0 for no effect and ±100 for the full control effect; nearly all actives have a fitted effect of over 75% in size
#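 AlphaScreen detection with an anti-monomethyl H3K9 antibody quantified product after a 2 h room-temperature reaction containing 500 nM biotinylated H3K9 peptide, 20 µM SAM and 20 nM enzyme, which had been preincubated 15 min with compound.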
# An asterisk follows results filed as active; ? = inconclusive; . = not tested or not shown; ! = a repeat was not active; [ ] = remark or other dose. Compounds with a hit are over-represented: about 10% of the library has one in this group of screens. Calls follow the shape of the dose curve; as a rule, active = well fitted curve in the direction sought with a large enough effect; inconclusive = small, poorly fitted or top-dose-only effect, or another doubt; inactive = no such curve, though single readings can be large; an effect the other way counts as inactive or inconclusive. Potency is read from the fitted curve at half-maximal effect.
SMILES,GLS inh,BAZ2B inh,JMJD2A Tudor,HP1b binding inh,G9a inh
Cc1cccc(-n2c(SCC(=O)Nc3ccccc3C)nc3c(oc4ccccc43)c2=O)c1,5%,1%,4%,28%,-4%[59 µM]
COC(=O)c1ccc(NC(=O)CSc2ccc(-c3sc(-c4ccccc4)nc3C)nn2)cc1,7%,-13%,-17%,33%,-28%[59 µM]
Cn1c(-c2ccccc2)c(/C=N/NC(=O)c2cccnc2)c2ccccc21,5%,?,-24%,-26%,36%[59 µM]
O=C(CN1C(=O)C2CC=CCC2C1=O)Nc1ccccc1N1CCCC1 (stereo not given),28%,-4%,-8%,27%,50µM*
O=C(Cc1ccsc1)N1CCN(S(=O)(=O)c2ccccc2F)CC1,5%,10%,-2%,23%,-13%[59 µM]
Cc1ccc(/C=N\NC(=O)Cc2cccn2C)o1,9%,.,-3%[57.1 µM],8%,28µM*
COc1ccccc1-c1nnc(C2CCN(S(=O)(=O)c3ccccc3[N+](=O)[O-])CC2)o1,1%,-17%,-32%,18%,40µM*
CCOC(=O)c1cccc(NC(=O)CN2C(=O)CC(C)(C)Sc3ccccc32)c1,1%,-14%,-24%,12%,-1%[59 µM]
CC(C)c1cccc(C(C)C)c1NC(=O)CNCC(O)c1ccccc1 (stereo not given),-2%,50µM*,56µM*,-32%,10%
CCCOC(=O)c1c(-c2ccccc2)c(-c2ccccc2)nn(C)c1=O,8%,-5%,-23%,16%,?
CCN1CCN(CCOc2ccc(Br)cc2C)CC1,0%,22µM*,18µM*,?,7.9µM*
O=C(Nc1nnc2n1CCS2)c1ccco1,0%,13µM*,1.6µM*,20%[57 µM],1.8µM*
O=C(NC(=S)Nc1ccc(N2CCOCC2)cc1)c1ccco1,27%,-5%,-29%,-15%,?
CC(C)CCn1nnnc1C(c1ccc(N(C)C)cc1)N1CCN(C(=O)c2ccco2)CC1 (stereo not given),47%,?,?,-20%,50µM*
CN(CC(=O)Nc1ccc(Cl)c(C(F)(F)F)c1)C(=O)c1ccccc1SCC(=O)N1CCCC1,4%,.,-17%,40%,.
COc1cc(NC(=O)COc2ccc([N+](=O)[O-])cc2)ccc1NC(=O)c1ccco1,-1%,.,.,.,.
CCOc1ccc2nc(NC(=O)CSc3nc4c(c(=O)n(C)c(=O)n4C)n3C(C)C)sc2c1,0%,-3%,-15%,17%,-24%[59 µM]
Nc1nc(O)c(Sc2ccccc2[N+](=O)[O-])c(=O)[nH]1,-11%,-5%,-4%,26%,40µM*
CC(C)(C)OC(=O)CC(=O)NNC(=O)c1nc2ccccc2[nH]1,.,.,-32%,.,.
S=c1[nH]nc(-c2ccc3ccccc3n2)n1-c1cc(Cl)cc(Cl)c1,5%,-25%,-29%,12%,?
CC(=O)c1ccc(N2CCN(S(=O)(=O)c3cccc4nsnc34)CC2)cc1,-13%,-25%,?,?,-31%
CCN(CC)S(=O)(=O)c1ccc(C(=O)Nc2nnc(CSC)o2)cc1,3%,79µM*,-10%,37%,0%
CCN(c1ccccc1)S(=O)(=O)c1ccc(N2CCN(c3ccc(O)cc3)CC2)nc1,?,.,22µM*,50µM*,.
Cc1cccc(C)c1OCCOCCN1CCN(C)CC1,9%,-29%,13µM*!,25µM*!,-42%[59 µM]
O=C(CC1Nc2ccccc2NC1=O)Nc1ccc2c(c1)OCO2 (stereo not given),-5%,-14%,-27%,-16%,13µM*
SMILES,GLS inh,BAZ2B inh,JMJD2A Tudor,HP1b binding inh,G9a inh
Cn1c(=O)c(Nc2ccc(Cl)cc2)c2c3c(cccc31)C(=O)c1ccccc1-2,-15%,?,-28%[11.4 µM],?,22µM*
O=C(NCc1ccccc1)/C(=C\c1ccc(F)cc1)NC(=O)c1ccco1,-5%,.,.,.,.
O=C(CC1C(=O)NCCN1CC1CCCCC1)NCc1ccc(Cl)cc1 (stereo not given),7%,-7%,-3%,30%,-41%
Cc1ccc(C)c(NC(=O)CN2CCSc3ccc(S(=O)(=O)N4CCCC4)cc32)c1,6%,-16%,-26%,16%[57 µM],?
CCN(CC)c1ccc(-c2nnc(SCC(=O)N(CCOC)c3c(N)n(CC(C)C)c(=O)[nH]c3=O)o2)cc1,-3%,-34%,-12%,3%,-51%
CC(C)c1ccc(NC(=O)C2CCC(CNC(=O)[C@@H]3Cc4ccccc4CN3)CC2)cc1 (stereo not given in full),9%,-5%,-14%,46%,.
CCOC(=O)c1[nH]c(C)c(CCC(=O)N2CCN(c3cccc(C)c3C)CC2)c1C,-2%,?,?,13%[57 µM],?
CSc1ccccc1C(=O)NCc1ccc(S(N)(=O)=O)cc1,9%,10%,-1%,21%,?
COc1ccc(C)cc1NC(=O)N1CCCc2ccccc21,9%,36%,10%,69%,59%
COc1cc2[nH]c(=S)n(Cc3ccco3)c(=O)c2cc1OC,3%,-3%,-8%,14%,3.5µM*
CC1(C)Cc2c(C#N)c(NCC3CCCO3)nc(-c3ccco3)c2CO1 (stereo not given),-2%,11%,41%,96%,10µM*
CCC1(c2ccccc2)NC(=O)N(CC(=O)Nc2cccc(S(=O)(=O)N3CCCCC3)c2)C1=O (stereo not given),-1%,-26%,-32%,4%,45µM*
CCOc1ccc(N2CC(C(=O)NCCc3ccc(S(N)(=O)=O)cc3)CC2=O)cc1 (stereo not given),-6%,4%,-5%,3%,25µM*
N#CC(=C(O)CN1CCN(c2ccccc2F)CC1)c1nc(-c2ccc(Cl)cc2)cs1,-3%,.,-7%,10%,.
COC(=O)c1cc(S(=O)(=O)N2CCN(c3ccc(C)cc3C)CC2)cn1C,4%,-10%,-26%,-21%,-22%[59 µM]
N#Cc1nc(-c2ccc(F)cc2)oc1N1CCCC1,4%,-32%,-12%[11.4 µM],?,?
Cc1ccc(C)c(N2CCN(C(c3ccncc3)c3nnnn3Cc3ccccc3)CC2)c1 (stereo not given),-8%,?,79µM*,4%,3.2µM*
COC(=O)c1[nH]c2cccc(OC)c2c1NC(=O)CCN1CC(C)CC(C)C1 (stereo not given),5%,-22%,-1%,49%,50µM*
Cc1nnc(SCC(=O)N(C)CC(=O)Nc2ccccc2Cl)s1,3%,9%,-3%,20%,50µM*
CCCNC(=O)C/C(C)=N/NC(=O)C(=O)Nc1ccccn1,-1%,-5%,-4%,73%,50µM*
CC1CCN(c2oc(-c3ccc(COc4ccccc4)o3)nc2C#N)CC1,0%,?,?,-15%,5µM*
CC(C)(C)S(=O)N1Cc2cc(C(=O)N3CCOCC3)nc(-c3cccc(Br)c3)c2[C@@H]1CCO (stereo not given in full),-8%,.,.,.,.
O=[N+]([O-])c1cc([N+](=O)[O-])c2nonc2c1Nc1ccc(O)cc1,38%,?,50µM*,?,11µM*

# Compound activity from PubChem.
